# PubChem BioAssay (NCI)
# The panel holds about 83,000 compounds, 20% with a hit somewhere; the sample as a whole holds those more often.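 Testing used 96-well plates and a 48-hour single-concentration exposure. Example: -40 means 40% of the starting cells died.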 Unmarked numbers belong to inactive results. Activity calls are given as the source filed them. How the source made its calls: active means growth percent below 10; inactive means the rest.
# Tested on: OVCAR-3 ovarian
# Test: NCI-60 one-dose screen, 48 h (100 = growth as untreated, 0 = no growth, -100 = all killed)
# Settings: 10 µM unless noted
row,Compound,growth
1,Cn1c(=O)cc2c3c(c(NCCCO)ccc31)C(=O)c1ccccc1-2,54.4%
2,O=C(OC(CO)C(=O)NC12CC3CC(CC(C3)C1)C2)c1ccc(Cl)cc1 (stereo not given),115%
3,N#Cc1nc(-c2ccc(F)cc2)oc1S(=O)(=O)N1CCCCC1,-54.5% (active)
4,O=C1c2c(c3c4ccccc4[nH]c3c3ccc4ccccc4c23)C(=O)N1CCN1CCOCC1,44.1%
5,NC(=O)c1cc(I)ccc1NC(=O)/C=C/c1ccccc1,-63.3% (active)
6,COC(=O)c1c2c(c(C)[n+]([O-])c1C)C(=O)C(NCc1cccc(OC)c1)=CC2=O,-12.1% (active)
7,COc1ccc(CNc2c3ccccc3nc3ccccc23)cc1,48.1%
8,N=C(N)c1ccc(-c2ccc(-c3ccc(Cl)c(Cl)c3)s2)nc1,-77.8% (active)
9,Nc1c(C(=O)Nc2ccccc2F)sc2nc3c(cc12)CCCC3,4.6% (active)
10,N#CC1=C(N)Oc2c(sc3c(Br)cccc23)C1c1ccc(Cl)cc1 (stereo not given),0.89% (active)
11,COc1ccc(/C=C(\C#N)n2nnc3cc(F)c(F)cc32)cc1,21.5%
12,COc1cc(NS(=O)(=O)c2ccc(-c3cnc(C4CC4)o3)cc2)ccc1F,-15.4% (active)
13,CN1CCN(c2cc(Nc3cc(C4CC4)[nH]n3)nc(Nc3ccc(CC(=O)NCc4cccc(F)c4)cc3)n2)CC1,41.7%
14,O=C(Nc1cccc2ccccc12)NC1CC1,114%
15,CN(C)CC(C)(C)C(=O)/C=C/c1ccccc1,-18.5% [25 µM] (active)
16,COc1ccc(-c2nn(-c3cccc(Cl)c3)cc2-c2cc(-c3ccc(Br)cc3)nc(N)n2)cc1,107%
17,COc1cc2c(c(OC)c1OC)CCC(c1cccc(NC(=O)c3ccc(Br)cc3)c1)O2 (stereo not given),90.8%
18,CCOC(=O)C#Cc1c(C(=O)OCC)nnn1Cc1ccc([N+](=O)[O-])cc1,7.55% (active)

row,Compound,growth
1,O=C(N/N=C/c1c(Cl)cccc1Cl)c1cccnc1Nc1cccc(C(F)(F)F)c1,46.8%
2,C#COc1cccc(Nc2c(C#N)cnc3ncc(NC(=O)CCl)cc23)c1,7.58% [6.25 µM] (active)
3,CC(C)(Sc1cc(C(C)(C)C)c(O)c(C(C)(C)C)c1)Sc1cc(C(C)(C)C)c(OC(=O)CCCC(=O)O)c(C(C)(C)C)c1,44.2%
4,CCOC(=O)C1=C(N)Oc2c(sc3c(F)cccc23)C1c1ccc(O)cc1 (stereo not given),45.3%
5,OCCn1cc(-c2nc(-c3c[nH]c4ncccc34)cs2)c2cc(F)ccc21,81%
6,O=C(/C=C/c1cccs1)Nc1ncc(Cc2ccccc2F)s1,-6.37% (active)
7,COc1ccc(CN2c3ccccc3Sc3ccccc32)cc1F,-5.46% (active)
8,CCN1C(=O)N(CC)C2C1NN=c1s/c(=C\c3ccccc3F)c(=O)n12 (stereo not given),0.255% (active)
9,CS(=O)(=O)Nc1cncc(-c2ccc3ncnc(Nc4cncc(Cl)c4)c3c2)c1,52.9%
10,CS(=O)(=O)c1ccc(-c2cnn3ccc(-c4cccc(S(=O)(=O)C5CC5)c4)nc23)cc1,54.7%
11,CN1C(=O)/C(=C\c2nc([P+](c3ccccc3)(c3ccccc3)c3ccccc3)c(N3CCOCC3)o2)SC1=S,100%
12,C=C(C)[C@@H]1CCC[C@]2(COS(=O)(=O)c3ccc(C)cc3)CC[C@]3(C)[C@@H](CC[C@@H]4[C@@]5(C)CCCNC(C)(C)[C@@H]5CC[C@]43C)[C@@H]12,-87.7% (active)
13,Clc1ccc2c(c1)C(c1c[nH]c3ccccc13)(c1c[nH]c3ccccc13)CCO2,81.2%
14,O=C(NCCNc1nccc(Nc2ccc(S(=O)(=O)Nc3ccccn3)cc2)n1)c1cccc([N+](=O)[O-])c1,108%
15,COc1cc2ncnc(Nc3ccc(S(=O)(=O)Nc4cc(C)on4)cc3)c2cc1OCCCN1CCN(c2ccc(F)cc2)CC1,87.6%
16,CN(C)CC1CCC(CN(C)C)C1=O (stereo not given),132%
17,Cc1ccc(NC(=O)c2sc3nc(C)c(Br)c(C)c3c2N)cc1,67%
